The nature of assay [1]: viability loss in pontine glioma line – cell-based, SU-DIPG-XVII, MIPE5.0, CellTiter-Glo, qHTS, dose response (AID 1347060).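 As to AC50: cells exposed to compound for 48 hours before viability readout.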 Conditions: CellTiter-Glo ATP luminescence.
Assay [2] can be described thus: viability loss in pontine glioma line – cell-based, SU-DIPG-XIII, MIPE4.0, CellTiter-Glo, qHTS, dose response (AID 1347061; cut-off not given, nearly all actives have AC50 up to about 37 µM;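 also: cells exposed to compound for 48 hours before readout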). Particulars: CellTiter-Glo ATP luminescence.
Assay [3] in a line: viability loss in pontine glioma line – cell-based, JHH-DIPG-1, MIPE4.0, CellTiter-Glo, qHTS, dose response (AID 1347062; cut-off not given, nearly all actives have AC50 up to about 27 µM;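 as to AC50: cells exposed to compound for two days before readout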). Particulars: JHH-DIPG-1 viability, CellTiter-Glo ATP luminescence.
Assay [4] in a line: viability loss in pontine glioma line – cell-based, SU-DIPG-IV, MIPE4.0, CellTiter-Glo, qHTS, dose response (AID 1347063; cut-off not given, nearly all actives have AC50 up to about 30 µM;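 also: compound exposure lasted 48 hours before the viability readout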). Conditions: CellTiter-Glo ATP luminescence.
A short description of assay [5]: viability loss in pontine glioma line – cell-based, SU-DIPG-XIII, MIPE5.0, CellTiter-Glo, qHTS, dose response (AID 1347064; cut-off not given, nearly all actives have AC50 up to about 23 µM;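 as to AC50: cells exposed to compound for 48 hours before the viability read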). Conditions: CellTiter-Glo ATP luminescence.
A short description of assay [6]: viability loss in pontine glioma line – cell-based, SU-DIPG-XXV, MIPE5.0, CellTiter-Glo, qHTS, dose response (AID 1347065).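 Also: cells exposed to compound for 48 hours before ATP readout.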 Particulars: CellTiter-Glo ATP luminescence.
Assay [7] can be described thus: growth inhibition of DIPG cells – cell-based, MIPE4.0 library, CellTiter-Glo luminescence, qHTS (AID 1347066; cut-off not given, nearly all actives have AC50 up to about 30 µM;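 also: cells exposed to compound for 48 hours before readout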). Conditions: SU-DIPG-VI viability, CellTiter-Glo ATP luminescence.
The nature of assay [8]: JHH-DIPG-1 glioma cell viability, MIPE5.0 library, CellTiter-Glo luminescence, qHTS (AID 1347067).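 Also: cells exposed to compound for 48 hours before readout.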 Particulars: JHH-DIPG-1 glioma viability, CellTiter-Glo ATP luminescence.
A short description of assay [9]: growth inhibition of DIPG cells – cell-based, MIPE5.0 library, qHTS (AID 1347068; cut-off not given, nearly all actives have IC50 up to about 30 µM;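 as to IC50: cells exposed to compound for 48 hours before viability readout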). Particulars: SU-DIPG-XXV viability.
A short description of assay [10]: P. berghei load reduction in hepatocytes – cell-based, HepG2, luciferase luminescence, HepG2 viability, primary screen (AID 624349; in the data active = parasite load remaining mostly below about 12%, no sharp cut-off; inactive = mostly above about 10%;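 also: 100% = mean of DMSO negative control wells on the same plate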). Particulars: P. berghei liver stage in HepG2, luciferase luminescence, concentration not given here; parasite load remaining: stronger effect = lower value; viability: measured here: HepG2 viability without parasites.
Assay [11] has as its system Aerobactin synthetase IucA (Klebsiella pneumoniae). The experiment in a line: inhibition of K. pneumoniae IucA enzyme – biochemical, Tocris library, absorbance (AID 1345561; call rule not given here;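 also: 100% = enzyme without compound and 0% = no enzyme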). Conditions: purified IucA enzyme assay, absorbance (OD) read-out; stronger effect = lower value;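 tested at 8 µM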.
A short description of assay [12]: viability loss with induced miR-34 in A549 – imaging, A549 dox-inducible miR-34, nuclei and caspase counts, primary screen (AID 1347080;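 active = compounds whose cell count with miR-34 switched on is under 0.7 times the count with it off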). Conditions: A549 miR-34 inducible, Hoechst nuclei count, 48 h.
The nature of assay [13]: galactose survival enhancers in mitochondrial complex I cybrids – cell-based, galactose medium, ATP luminescence, primary screen (AID 1645843;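 active = z-score of at least 1.8 in each of two replicates, scored against plate mean and spread of sample wells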;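 also: positive z means more ATP and so rescue of galactose-driven cybrid death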). Particulars: complex I mutant cybrid cells, 72 h, stronger effect = higher value.
[14] abbreviates: stronger effect = lower value, cell number ratio, induced over uninduced.
Where [15] appears, read: measured here: relative caspase fold change +Dox/-Dox.
[16] abbreviates: measured here: total cells with miR-34 induction, stronger effect = lower value.
The mark [17] stands for this setting: measured here: total cells without miR-34 induction.

Consider 22 molecules from PubChem BioAssay.

Each structure is given as a SMILES string. Results filed as inconclusive are left out. The source holds several records for some structures; these can differ, active in one and inactive in another. Active and inactive are the calls of the source. Unless noted, the limit is not given here; nearly all actives have AC50 up to about 26 µM.

Turning to `OC[C@H]1O[C@@H](n2cnc3c2NC=NC[C@H]3O)C[C@@H]1O`, the result in assay [1], in assay [2], in assay [3], in [4], in assay [5] and in assay [6] was inactive. The outcome in assay [7], in assay [8] and in [9] was inactive.

`CCCCC(=O)OCC(=O)[C@]1(O)Cc2c(O)c3c(c(O)c2[C@@H](O[C@H]2C[C@H](NC(=O)C(F)(F)F)[C@H](O)[C@H](C)O2)C1)C(=O)c1c(OC)cccc1C3=O`: in [1], the AC50 is 1.66 µM (active).

Turning to `CC(C)(C)C[C@H]1N[C@@H](C(=O)NC2CCC(O)CC2)[C@H](c2cccc(Cl)c2F)[C@@]12C(=O)Nc1cc(Cl)ccc12` (stereo not given in full), the AC50 in [1] was 23.5 µM (active).

Consider `c1ccc(-c2n[nH]c3c2oc2ccccc23)cc1`, for which the parasite load remaining in [10] is 24.1% (inactive). Moreover, the viability in assay [10] is 103%. Further, the remaining activity in [11] was 98.7% (inactive). The fold change in assay [12] (setting [14]) is 0.891 (inactive); in assay [12] (setting [15]) it was 1.09. In addition, the cell count was 6520 in [12] (setting [16]) and 7320 in assay [12] (setting [17]). Further, the z-score in [13] was 0.045 (inactive).

In the case of `CC(=O)NCC(=O)N1[C@@H]2CC[C@H]1c1ccc(Nc3ncc(C(F)(F)F)c(NC4CCC4)n3)cc12`, the AC50 was 0.417 µM (active) in assay [1]; 1.66 µM (active) in assay [2]; 5.9 µM (active) in [3]; 1.87 µM (active) in assay [4]; 0.661 µM (active) in [5]; 0.186 µM (active) in assay [6]. Besides, the results for the AC50 in assay [7] and in assay [8] were 2.64 µM (active) and 1.86 µM (active), respectively. In addition, in assay [9], the IC50 was 0.833 µM (active).

As for `C[C@H](O)[C@@H]1C(=O)N2C(C(=O)O)=C(S[C@@H]3CN[C@H](CNS(N)(=O)=O)C3)[C@@H](C)[C@@H]12`, the call in assay [1], in [2], in [3], in [4], in [5] and in [6] was inactive. Besides, the molecule was called inactive in assay [7], in [8] and in [9].

As to `C=C1C(=O)[C@@]23C(CC[C@@H]1[C@H]2O)[C@@]12CO[C@]3(O)[C@@H](O)[C@@H]1C(C)(C)CC[C@@H]2O` (stereo not given in full), the AC50 in [1] was 9.34 µM (active); in assay [2], 7.43 µM (active); in assay [3], 4.18 µM (active); in assay [4], 2.35 µM (active); in assay [5] it was 6.61 µM (active); in [6], 8.33 µM (active). Besides, the AC50 in assay [7] is 3.72 µM (active); in assay [8], 5.9 µM (active). For the same molecule, in [9], the IC50 was 9.34 µM (active).

As for `COc1cc(C(=O)NC(N)=Nc2ccc(C)c(NC(=O)c3ccc(-c4ccccc4)cc3)c2)cc(OC)c1OC`, the AC50 in assay [1] is 16.6 µM (active).

For `Nc1[nH]nc2nc3ccccc3nc12`, the parasite load remaining in assay [10] was 38.7% (inactive). The viability in assay [10] turned out to be 97.8%. The remaining activity in [11] was 110% (inactive). The fold change is 0.889 (inactive) in [12] (setting [14]) and 0.743 in assay [12] (setting [15]). Moreover, the values for the cell count in assay [12] (setting [16]) and in [12] (setting [17]) were 7860 and 8840, respectively. Further, the z-score in [13] was -0.17 (inactive).

Consider `OCCCNc1cc(-c2ccnc(Nc3cccc(Cl)c3)n2)ccn1`, for which the AC50 was 0.132 µM (active) in assay [1]; 0.148 µM (active) in assay [2]; 0.148 µM (active) in assay [3]; 0.0526 µM (active) in assay [4]; 0.0833 µM (active) in assay [5]; 0.132 µM (active) in assay [6]. Moreover, the AC50 in assay [8] was 0.118 µM (active). Also, the molecule was classed as inactive in assay [7]. Moreover, in assay [9], the IC50 is 0.148 µM (active).

For `O=C(CCCc1ccc(-c2ccccc2F)cc1)Nc1ccc(O)cc1`, the parasite load remaining in assay [10] is 21.2% (inactive). Moreover, in [10], the viability amounted to 102%. Besides, the remaining activity in assay [11] was 95.9% (inactive). Further, the fold change was 1.05 (inactive) in [12] (setting [14]) and 1.19 in assay [12] (setting [15]). The values for the cell count in assay [12] (setting [16]) and in [12] (setting [17]) were 2340 and 2220, respectively. Besides, the z-score in assay [13] was -0.66 (inactive).

As to `COC(=O)C1=C(C)NC(c2ncc(F)cc2F)=N[C@H]1c1ccc(F)cc1Cl`, the AC50 in assay [1] was 23.5 µM (active).

`O=C(NC1CC1)c1cccc(-c2ccc3c(NC(=O)C4CC4)n[nH]c3c2)c1`: the AC50 in assay [1] is 10.5 µM (active); in [2], 4.69 µM (active); in assay [3], 9.35 µM (active); in [4], 11.8 µM (active); in [5], 8.33 µM (active).

Consider `O=c1cc(N2CCOCC2)nc2c3ccccc3ccn12`, for which the parasite load remaining in assay [10] was 31.9% (inactive). Also, the viability in assay [10] is 94.8%. In assay [11], the remaining activity is 126% (inactive). Moreover, the results for the fold change in [12] (setting [14]) and in [12] (setting [15]) were 0.935 (inactive) and 1.52, respectively. Besides, the cell count in assay [12] (setting [16]) is 8560; in assay [12] (setting [17]) it was 9160. Also, the z-score in assay [13] was 1.56 (inactive).

In the case of `CCOc1cc2c(c(F)c1OCC)C(=N)N(CC(=O)c1cc(N3CCOCC3)c(OC)c(C(C)(C)C)c1)C2`, the AC50 in [1] was 26.3 µM (active); in assay [2], 2.35 µM (active); in [3], 23.5 µM (active); in assay [4], 16.6 µM (active); in assay [5], 29.5 µM (active); in assay [6], 23.5 µM (active). The AC50 in assay [7] is 16.6 µM (active); in assay [8], 20.9 µM (active).

As to `Cc1cc(C)c(CNC(=O)c2cc(-c3ccc(N4CCN(C)CC4)nc3)cc3c2c(C)cn3C(C)C)c(=O)[nH]1`, the figures for the AC50 in [1] and in [6] were 20.9 µM (active) and 26.3 µM (active), respectively. Moreover, the outcome in assay [1], in assay [5] and in assay [9] was inactive.

Turning to `CC1=C(CO)C(=O)O[C@@H]([C@@H](C)[C@H]2CC[C@H]3[C@@H]4C[C@H]5O[C@]56[C@@H](O)C=CC(=O)[C@]6(C)[C@H]4CC[C@]23C)C1`, the AC50 in [1] was 1.48 µM (active); in [2] it was 1.87 µM (active); in assay [3], 1.18 µM (active); in [4], 0.332 µM (active); in assay [5], 1.05 µM (active); in [6], 1.48 µM (active). Further, the AC50 in [7] was 0.743 µM (active); in assay [8] it was 1.32 µM (active). Further, the IC50 in assay [9] was 2.35 µM (active).

Regarding `Cn1cc(C[C@@H](N)C(=O)O)c2ccccc21`, the result in assay [1], in assay [2], in assay [3], in assay [4], in assay [5] and in assay [6] was inactive. Further, the result in assay [7], in assay [8] and in assay [9] was inactive.

Turning to `CC[C@@]1(O)C(=O)OCc2c1cc1n(c2=O)Cc2c-1nc1cc(F)c(C)c3c1c2[C@@H](N)CC3`, the AC50 in assay [1] is 0.00235 µM (active).

On to `Cc1c(CN2CCN(C(=O)[C@H](C)O)CC2)sc2c(N3CCOCC3)nc(-c3cnc(N)nc3)nc12`, for which the AC50 in [1] is 0.59 µM (active); in [2], 1.87 µM (active); in [3], 1.87 µM (active); in assay [4], 0.0418 µM (active); in assay [5] it was 0.59 µM (active); in assay [6], 0.209 µM (active). Besides, the AC50 in assay [7] is 0.935 µM (active); in assay [8] it was 0.372 µM (active). Besides, the IC50 in assay [9] was 0.934 µM (active).

As for `O=C1NC(=O)/C(=C/c2ccc3nccc(-c4ccncc4)c3c2)S1`, the AC50 was 1.18 µM (active) in assay [1]; 0.743 µM (active) in assay [2]; 1.05 µM (active) in [3]; 0.0833 µM (active) in assay [4]; 1.48 µM (active) in [5]; 0.468 µM (active) in [6]. Also, the AC50 in [7] was 0.264 µM (active); in [8], 1.48 µM (active). Also, the concentration for half-maximal inhibition (IC50) in [9] is 1.32 µM (active).

As to `C[C@@H](Oc1ccc2[nH]nc(/C=C/c3cnn(CCO)c3)c2c1)c1c(Cl)cncc1Cl`, the concentration at half-maximal activity (AC50) in [1] is 0.0295 µM (active); in assay [2] it was 0.418 µM (active); in assay [3] it was 20.9 µM (active); in assay [4], 5.9 µM (active); in assay [5], 0.0148 µM (active); in assay [6] it was 0.0105 µM (active). Moreover, the results for the AC50 in assay [7] and in assay [8] were 16.6 µM (active) and 0.468 µM (active), respectively. In addition, in [9], the IC50 was 2.09 µM (active).
